# Test results as given in PubChem BioAssay AID463173 (ICCB-Longwood Screening Facility, Harvard Medical School, 2010).
# Screen size: about 52,000 compounds; about 1,700 (3.3%) were called active. Cut-off read from the data, not from the text of the source: active = survival mostly below about 52% (no sharp cut-off); inactive = mostly above about 56%. For the sample, actives were picked, then their nearest neighbours and some compounds at random.
# Tested on: Wild type
# Experiment: S. aureus survival, RN4220 and DeltatarO strains – OD600, teichoic acid synthesis inhibitors, primary screen (AID 463173)
# Details: S. aureus RN4220 wild type/DeltatarO growth, OD600, 18 h, active compounds read low, screened at 18.75 µg/mL (by protocol)
row,SMILES,survival
1,Cc1ccc(C)c(N2CCN(C(=O)CSCc3ccccc3Cl)CC2)c1,82% (inactive)
2,CCOc1ccc(NC(=O)NCc2cccn2Cc2ccccc2)cc1,64% (inactive)
3,O=C1CC(c2ccccc2)Cc2[nH]c(=O)c(C(=O)Nc3ccc(F)cc3)cc21 (centres undefined),75% (inactive)
4,CCOC(=O)c1cc2occc2n1C(C)C(=O)OCC (centres undefined),95% (inactive)
5,O=C(Nc1ccc2nc3n(c(=O)c2c1)CCCCC3)C(=O)Nc1ccccc1F,69% (inactive)
6,CCc1ccc(CNC(=O)CCSCc2ccccc2F)cc1,70% (inactive)
7,Cc1ccc(C(=O)N2CCN(c3ccccc3)CC2)cc1NC(=O)c1nsc2ccccc12,73% (inactive)
8,COc1cccc(C(=O)Nc2nc(-c3nnn(-c4ccccc4C(F)(F)F)c3C)ns2)c1,76% (inactive)
9,COCCNC(=O)Cn1cc(/C=C(\C#N)C(N)=O)c2ccccc21,114% (inactive)
10,Cc1ccc(NC(=O)Cn2nc(C)n3cccc3c2=O)c(C)c1,95% (inactive)
11,CCOCCCNC(=O)C(c1ccc(OC)cc1)N(Cc1ccc2c(c1)OCO2)C(=O)c1ccc(NC(C)=O)cc1 (centres undefined),69% (inactive)
12,CCOC(=O)c1c(C)n(-c2ccccc2)c2ccc(OC(=O)c3cccc(C)c3)cc12,50% (inactive)
13,CCOc1ccccc1N(C)C(=O)c1cc2c(s1)-c1ccccc1OC2,13% (active)
14,N#CCCSCc1ccc(C(=O)O)o1,107% (inactive)
15,COc1cccc(/C=N/c2nc3ccccc3n2C)c1O,106% (inactive)
16,Cc1ccccc1Nc1sc(C(=O)c2ccc(F)cc2)c(N)c1C(=O)NCCc1ccccc1,55% (inactive)
17,Cc1nn(S(=O)(=O)c2ccc(F)cc2)c(C)c1S(=O)(=O)N1CCCCC1,71% (inactive)
18,Cc1ccc(OCCn2c(CCNC(=O)C3CCCCC3)nc3ccccc32)cc1,65% (inactive)
19,Cc1ccccc1C(=O)Nc1sc2c(c1C(=O)N1CCCCC1)CCC(C)C2 (centres undefined),36% (inactive)
20,CCc1ccc(CNC(=O)CCCn2ccc3cc(S(=O)(=O)N4CCCC4)ccc32)cc1,63% (inactive)
21,CCOC(=O)c1cnc2c(C)cccc2c1Nc1ccc(OC(C)C)cc1,3% (active)
22,Cc1cccc(CS(=O)(=O)c2ncc(Cl)c(C(=O)Nc3nc4ccc(F)cc4s3)n2)c1,7% (active)
23,CCN(c1ccccc1)S(=O)(=O)c1ccc(NC(=O)c2nc(S(C)(=O)=O)ncc2Cl)cc1,0% (active)

row,SMILES,survival
1,CCOC(=O)c1c(Nc2cccc(C)c2)nnc(-c2ccccc2)c1-c1ccccc1,0% (active)
2,O=C(CSc1nc2ccccc2c(=O)n1-c1ccccc1)N1CCOCC1,104% (inactive)
3,CC1=C(C(=O)Nc2ccccc2Br)C2(CCC(C)CC2)OC1=O (centres undefined),83% (inactive)
4,CCn1cc(C(=O)O)c(=O)c2cc(F)c(N3CCN(C(=O)c4ccccc4F)CC3)cc21,54% (inactive)
5,Nc1ncc(S(=O)(=O)Nc2ccc(OC(F)(F)F)cc2)cn1,63% (inactive)
6,CC(C)N(C(=O)Cn1cc(SCC(=O)Nc2ccccc2C(F)(F)F)c2ccccc21)C(C)C,105% (inactive)
7,CCC(C(=O)NCCc1ccc(Cl)cc1)n1ccc2cc(S(=O)(=O)N3CCCCC3)ccc21 (centres undefined),101% (inactive)
8,Cc1ccc(-n2nc(-c3ccccc3)c3cnc4cc5c(cc4c32)OCO5)cc1C,110% (inactive)
9,COc1ccc(-c2cn3c(n2)sc2cc(C(=O)NC4CCCc5ccccc54)ccc23)cc1 (centres undefined),78% (inactive)
10,O=C(NCc1ccccc1Cl)c1ccc2oc(=O)n(Cc3ccccc3)c2c1,81% (inactive)
11,CCOC(=O)c1ccc(NC(=O)CSc2nnc(CNC(=O)c3ccc(OC)cc3)n2CC)cc1,134% (inactive)
12,O=C(Nc1cccc(C(=O)OCc2cc(=O)n3nc(C4CC4)sc3n2)c1)c1ccccc1,1% (active)
13,Cc1cccc(Nc2sc(C(=O)c3ccc(Cl)cc3)c(N)c2C(N)=O)c1,45% (inactive)
14,COC(=O)c1ccc(NC(=O)C(C)N2Cc3ccccc3C2=O)cc1 (centres undefined),53% (inactive)
15,COc1ccccc1-c1c(C)nn2c(N3CCN(c4ccccc4)CC3)cc(C)nc12,70% (inactive)
16,CCC1CCCCN1C(=O)c1sc(-n2nc(C)c(Cc3ccccc3)c2C)nc1C (centres undefined),72% (inactive)
17,CCOC(=O)c1ccc(N2C(=O)c3n[nH]c(-c4ccco4)c3C2c2ccc(O)cc2)cc1 (centres undefined),67% (inactive)
18,Cc1c(Cl)cccc1Nc1nn2c(=O)c3ccc(C(=O)NCCC4=CCCCC4)cc3nc2s1,74% (inactive)
19,Cc1ccc(CNC(=O)c2cc3c(s2)-c2ccccc2SC3)cc1,120% (inactive)
20,Cc1ccccc1CSc1cn(CCNC(=O)c2cccs2)c2ccccc12,79% (inactive)
21,CCC1CN(C(=O)N2CCC(C(=O)NCc3cccc(OC)c3OC)CC2)c2cc(C)ccc2O1 (centres undefined),106% (inactive)
22,O=C(Oc1cccc2cccnc12)c1ccccc1,1% (active)
23,Cc1cc(C)cc(-n2c(C)nc3cc(C(=O)NCc4ccc(F)cc4)ccc32)c1,138% (inactive)

row,SMILES,survival
1,CN(C)c1oc(/C=C/c2ccc(F)cc2)nc1C#N,87% (inactive)
2,CCOC(=O)c1cnc2c(C)cc(Cl)cc2c1NCCc1ccc(OC)c(OC)c1,48% (inactive)
3,CCCCCCc1cc2cc(-c3nnc(-c4cccc(Cl)c4)o3)c(=O)oc2cc1O,72% (inactive)
4,CC1CCN(c2oc(-c3cccs3)nc2S(=O)(=O)c2ccc(Cl)cc2)CC1,-8% (active)
5,CCc1nc2c(cnn2-c2ccc(Cl)cc2)c(=O)n1-c1ccc(OC)c(Cl)c1,78% (inactive)
6,Cc1cc(C)cc(Nc2cc(-c3ccccc3)nc(C)n2)c1,10% (active)
7,CCc1ccccc1N1CC(c2nc3ccccc3n2CCOc2ccc(Cl)c(C)c2)CC1=O (centres undefined),2% (active)
8,Cc1ccc(NC(=O)C(Cc2ccccc2)n2cccc2)c(C)c1 (centres undefined),81% (inactive)
9,COc1ccc(C(=O)N(CC(=O)NC2CCCC2)C2CCCCC2)cc1OC,106% (inactive)
10,CCc1ccccc1NC(=O)[C@@H](c1ccccc1)N1Cc2ccccc2C1=O,22% (inactive)
11,O=c1c2c([nH]n1-c1ccccc1)CCCC2,123% (inactive)
12,CCN(CC)c1ccc(NC(=O)c2sc3ccccc3c2Cl)cc1,15% (active)
13,O=C1CC(c2ccccc2)Cc2[nH]c(=O)c(C(=O)Nc3cccc(F)c3)cc21 (centres undefined),85% (inactive)
14,CC(=O)c1cc2c(cc1N/C(=N/S(=O)(=O)c1ccccc1)c1ccc(Cl)cc1)OCO2,-2% (active)
15,COc1ccc(NC(=O)CCS(=O)(=O)c2nc(-c3cccs3)cc(C(F)(F)F)n2)cc1OC,100% (inactive)
16,CCc1ccc(OCC(=O)Nc2ccc3oc(-c4ccc(OC)cc4)nc3c2)cc1,79% (inactive)
17,Cc1cc(NC(=O)COCc2cc(-c3ccc(F)cc3)on2)ccc1Br,82% (inactive)
18,O=C1c2[nH]nc(-c3ccccc3O)c2C(c2ccc(Cl)cc2)N1CCc1ccccc1 (centres undefined),4% (active)
19,Cc1c(C(=O)Nc2ccc(F)c(Cl)c2)oc2ccc(S(=O)(=O)N(C)C3CCCCC3)cc12,99% (inactive)
20,Cc1ccc(C(=O)NC2CC3CCCC(C2)N3C(=O)NC2CCCCC2)cc1 (centres undefined),101% (inactive)
21,Cc1nn(C(C)(C)C)c(OC(=O)c2c(F)cccc2F)c1Sc1ccccc1,117% (inactive)
22,O=C1C2C3C=CC(C3)C2C(=O)N1c1ccc2c(c1)OCO2 (centres undefined),94% (inactive)
23,Cc1oc(-c2ccc(C(=O)NCCCOC(C)C)cc2)nc1CS(=O)(=O)c1ccccc1,-6% (active)

row,SMILES,survival
1,COc1ccc(CCNC(=O)c2ccc3nc(Cc4ccccc4)oc3c2)cc1OC,124% (inactive)
2,Cc1cc(-c2nc3ccccc3s2)ccc1NC(=O)c1cc(Cl)ccc1Cl,92% (inactive)
3,Cc1ccc(S(=O)(=O)c2nc(-c3ccccc3)oc2N2CCCCCC2)cc1,6% (active)
4,O=C(CCC(=O)N1CC2CCCN2c2ccccc21)NCc1ccccc1Cl (centres undefined),69% (inactive)
5,COc1ccc(S(=O)(=O)N(CCc2ccccc2)CC(=O)NCc2ccc(C)cc2)cc1,67% (inactive)
6,O=C(Nc1cccc(F)c1)c1ccc2oc(=O)n(Cc3ccccc3)c2c1,81% (inactive)
7,Cc1cccc(-c2nc3c4ccccc4n(Cc4cccc(Cl)c4)c(=O)n3n2)c1,113% (inactive)
8,Cc1ccc(C)c(N2CCN(S(=O)(=O)c3cc(C(=O)Nc4cc(Cl)cc(Cl)c4)ccc3F)CC2)c1,85% (inactive)
9,COc1ccc(C2c3c(n(C)c4ccccc34)C(=O)N2CC(=O)Nc2ccc(F)cc2)cc1 (centres undefined),81% (inactive)
10,O=C(CSc1nc2c([nH]c3ccccc32)c(=O)n1-c1ccccc1)Nc1ccc2c(c1)OCCO2,87% (inactive)
11,C=CCc1ccccc1OCCSc1nc(-c2ccc(C(C)(C)C)cc2)nc2cc(=O)[nH]n12,0% (active)
12,O=C(c1ccccc1)N1CCCC(c2nc3c(nnn3Cc3ccc(F)cc3F)c(=O)[nH]2)C1 (centres undefined),104% (inactive)
13,COC(=O)c1ccccc1NC(=O)CSc1nc2ccsc2c(=O)n1CCC(C)C,78% (inactive)
14,O=C(CCc1ccccc1)Nc1nnc(CCN2CCCCC2)s1,97% (inactive)
15,CCCC(=O)N(c1ccc2oc3c(c2c1)CCCC3)S(=O)(=O)c1ccc(CC)cc1,67% (inactive)
16,Cc1ccc(COc2ccc3oc(-c4ccccc4)c(C(=O)O)c3c2)cc1,54% (inactive)
17,CCCCOc1ccc(Cn2c(=O)oc3ccc(C)cc32)cc1OC,49% (inactive)
18,Cc1cc2n(n1)C(c1cc(C(C)(C)C)c(O)cc1O)Nc1ccccc1-2 (centres undefined),115% (inactive)
19,CCCNC(=O)CSc1nc(-c2ccccc2)cc(C(F)(F)F)n1,112% (inactive)
20,Cc1ccc(-c2cc(C(=O)Oc3ccccc3)c3cc(C)ccc3n2)cc1,65% (inactive)
